The text below walks through data of the supplement of paper PMC13380429.

This assay has as its system Vero E6 infected with SARS-CoV-2. Description: morphology score (similarity to uninfected cells); higher = more like uninfected cells. Conditions: 24 h.
Molecule `NC1(c2ccc(-c3nc4ccn5c(=O)[nH]nc5c4cc3-c3ccccc3)cc2)CCC1` (0.833333 µM) registered a morphology score of 0.255.
The figure for `O=c1cc(N2CCNCC2)oc2c(-c3ccccc3)cccc12` (10 µM) is 0.175.
The figure for `COc1ncc(-c2ccc3nccc(-c4ccnnc4)c3c2)cc1NS(=O)(=O)c1ccc(F)cc1F` (0.833333 µM) is -0.0933.
`Nc1ccc(S(=O)(=O)Nc2ccccn2)cc1` [sulfapyridine] (10 µM) had a morphology score of 0.0798.
Molecule `CCCCN1CCCCC1C(=O)Nc1c(C)cccc1C` (centres undefined) [bupivacaine] (10 µM) gave a morphology score of 0.0282.
The figure for `CC(C)NCC(O)COc1cccc2[nH]c3ccccc3c12` (centres undefined) [carazolol] (10 µM) is -0.011.
For the molecule `Nc1ncnc2c1ncn2C1CCCO1` (centres undefined) (10 µM), the morphology score amounted to 0.029.
`NS(=O)(=O)c1cc(-c2nnn[nH]2)c(NCc2cccs2)cc1Cl` [azosemide] (10 µM) came in with a morphology score of 0.286.
Turning to `CC(C)(C)NCc1cc(Nc2ccnc3cc(Cl)ccc23)c2c(c1O)CCCC2` [naphthoquine-phosphate] (10 µM), the morphology score amounted to 0.103.
`Nc1ccn([C@@H]2CS[C@H](CO)O2)c(=O)n1` [lamivudine] (10 µM): the morphology score was -0.00863.
The figure for `COc1cc2c(cc1OC)-c1c(C)c3ccc(OC)c(OC)c3c[n+]1CC2` [dehydrocorydaline] (10 µM) is 0.0289; for `C=C1CC[C@H](O)C/C1=C/C=C1\CCC[C@]2(C)[C@@H]([C@H](C)CCCC(C)(C)O)CC[C@@H]12` [calcifediol] (10 µM) it is -0.0147.
For `Nc1nc(N)c2nc(-c3cccc(O)c3)cnc2n1` (10 µM), the morphology score was determined as 0.242.
In turn, `CC1=C(/C=C/C(C)=C/C=C/C(C)=C/CO)C(C)(C)CCC1` [retinol] (10 µM) yielded a morphology score of -0.0178.
Consider `O=C(c1ccc2nccnc2c1)N1CCCCC1` [ampalex] (10 µM), for which the morphology score was -0.0456.
The figure for `CNCCCCOc1ccccc1Cc1ccccc1` [bifemelane] (10 µM) is 0.517.
`CN(C(=O)CN1C(=O)COc2cc(Cl)c(Cl)cc21)[C@@H](CN1CCCC1)c1ccc(-c2cccc(C(N)=O)c2)cc1` (0.833333 µM) showed a morphology score of 0.0807.
Molecule `O=C(Nc1ccc(Cl)cc1)Nc1cccc(-c2cccc(N3CCCC3)n2)c1` (10 µM) gave a morphology score of 0.00797.
Regarding `CC(=O)Nc1c(I)c(C(=O)O)c(I)c(N(C)C(C)=O)c1I` [metrizoic-acid] (10 µM), the morphology score was 0.0802.
The figure for `C[C@H]1C[C@H]2[C@@H]3CCC4=CC(=O)C=C[C@]4(C)[C@H]3C(=O)C[C@]2(C)[C@@]1(O)C(=O)CO` [Betapar (Meprednisone)] (10 µM) is 0.0238.
The figure for `Nc1ncc2c(n1)CC(c1ccco1)CC2=O` (centres undefined) (10 µM) is 0.0161.
The figure for `CN1CCN(c2cc3c(cc2F)c(=O)c(C(=O)O)cn3-c2ccc(F)cc2)CC1` [difloxacin] (10 µM) is -0.0785; for `CN(C(=O)/C=C/c1ccoc1)[C@@H]1CC[C@@]2(O)[C@H]3Cc4ccc(O)c5c4[C@@]2(CCN3CC2CC2)[C@H]1O5` [nalfurafine] (10 µM) it is -0.0681; for `CC(C)(C)c1cc(/C=C(\C#N)C(N)=S)cc(C(C)(C)C)c1O` [tyrphostin-AG-879] (0.833333 µM) it is 0.166.
In the case of `CN[C@@H](C)C(=O)N[C@H](C(=O)N1CCC[C@H]1C(=O)N[C@H]1c2ccccc2C[C@H]1OCC#CC#CCO[C@@H]1Cc2ccccc2[C@@H]1NC(=O)[C@@H]1CCCN1C(=O)[C@@H](NC(=O)[C@H](C)NC)C1CCCCC1)C1CCCCC1` (10 µM), the morphology score is -0.161.
In turn, `Nc1nc(-c2nn(Cc3ccccc3F)c3ncccc23)ncc1C1CC1` (0.833333 µM) yielded a morphology score of -0.057.
The figure for `N#Cc1ccc(Cn2cncc2CN2CCN(c3cccc(Cl)c3)C(=O)C2)cc1` (10 µM) is 0.276; for `CCNCC(O)c1cccc(O)c1` (centres undefined) [etilefrine] (10 µM) it is 0.131.
`CC[C@@H](C)N(C)C(=O)c1cc2ccccc2c(-c2ccccc2Cl)n1` (10 µM) came in with a morphology score of -0.122.
For the molecule `Oc1ccc(CC2NCCc3cc(O)c(O)cc32)cc1` (centres undefined) [higenamine] (0.833333 µM), the morphology score was found to be 0.0764.
`O=C(Cn1ccnc1[N+](=O)[O-])NCc1ccccc1` [benznidazole] (10 µM) yielded a morphology score of 0.0566.
On to `CCCCN1CCC(CNC(=O)c2c3n(c4ccccc24)CCCO3)CC1` [piboserod] (10 µM), for which the morphology score is 0.132.
The figure for `CNC(=O)c1cc(Oc2ccc(NC(=O)Nc3cc(C(C)(C)C)nn3-c3ccc4ncccc4c3)c(F)c2)ccn1` [rebastinib] (0.833333 µM) is 0.567; for `CC1(C)C(/C=C/C=C/C=C/C=C2\N(CCCCS(=O)(=O)O)c3ccc4ccccc4c3C2(C)C)=[N+](CCCCS(=O)(=O)[O-])c2ccc3ccccc3c21` [indocyanine-green] (10 µM) it is 0.0305.
